According to PubChem BioAssay AID485297 (National Center for Advancing Translational Sciences (NCATS), 2010):
Hit rate of the full screen: of about 320,000 compounds, about 9,100 (2.8%) were called active. Not shown: some 3% with an inconclusive outcome. Calls come from the whole dose curve; as a rule, active = well fitted activation curve with a large enough effect; inconclusive = small, poorly fitted or top-dose-only effect; inactive = no such curve, though single readings can be large or run the other way. The full list was thinned out, with actives kept by preference.

Experiment: qHTS Assay for Rab9 Promoter Activators; note: nearly all actives have a fitted effect of over 60% in size
Conditions: Huh7 Rab9 promoter-luciferase reporter, luminescence, 24 h; series mostly up to 9.22 µM
Method in brief: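 Stable Rab9-luc Huh7, 1500 cells/well, 2 h settle; cmpd in DMSO, 24 h, 37 °C/5% CO2; luciferase reagent 10 min RT; luminescence.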
Potency is the fitted concentration of half-maximal effect.

Potency, inactive:
Cc1csc(SCC(=O)N(c2ccccc2)C(C)C)n1, CC(=O)Oc1cccc(C(=O)Nc2ccccc2NC(=O)c2cccc(OC(C)=O)c2)c1, O=C(N/N=C/c1ccccn1)c1cccnc1, CN(C(=O)COC(=O)CCCc1c[nH]c2ccccc12)c1c(N)n(Cc2ccccc2)c(=O)[nH]c1=O, CCCc1ccc(C(=O)COC(=O)CN2C(=O)NC3(CCCCC3C)C2=O)cc1 (configuration not stated), COC(=O)c1ccc(/C=N/NC(=O)C(=O)N2CCCCCC2)cc1, Cc1nc2ccc(NC(=O)C(F)(F)F)cc2o1, O=C(Nc1ccccc1N1CCN(C(=O)c2ccccc2)CC1)c1ccc2c(c1)OCO2, O=C(CCNC(=O)c1ccc([N+](=O)[O-])cc1)NC1CCCCC1, O=S(=O)(NCc1ccc2c(c1)OCO2)c1cccc2nsnc12, Cc1ccc2oc(=O)c3cnn(CC(=O)N(Cc4ccco4)C4CCCCC4)c3c2c1, O=C(OCC(=O)N1CCN(C(=O)c2ccco2)CC1)c1ccc(Cl)c(Cl)c1, Cc1ccc(C(=O)Nc2ccc(NC(=O)c3cccs3)cc2)c(C)c1, CCCC(NCC(=O)Nc1ccccc1C(=O)NC1CC1)c1ccccc1 (configuration not stated), CC(=O)c1c(C)[nH]c(C(=O)OCC(=O)Nc2c(C)n(C)n(-c3ccccc3)c2=O)c1C, O=C(CNC(=O)c1cc2c(s1)CCC2)Nc1ccccc1Br, COc1ccc(-c2sc3ccc(OC)cc3c2C#Cc2ccccn2)cc1, Clc1ccc(-n2nnnc2-c2cnc(-c3ccccn3)nc2-c2cccs2)cc1, Cc1ccc(Nc2nnc(SC(C)C(=O)NC3CC3)s2)cc1 (configuration not stated), CSc1ccccc1NC(=O)COC(=O)CCCOc1ccc(C)cc1, COc1cc2c(cc1OC)C(=O)NCC(C)(C)O2, COc1cc(C(c2c(NC(=O)c3ccco3)sc(C)c2C)N2CCOCC2)cc(OC)c1OC (configuration not stated), O=C(Cn1c(-c2cncs2)nc2ccccc21)NC1CCCC1, COCCn1cnnc1SCC(=O)Nc1cccc(S(=O)(=O)N2CCCCC2)c1, CC1CC1C(=O)OCC(=O)Nc1cccc(F)c1 (configuration not stated), CCCc1ccc(OCCNC(=O)c2ccco2)cc1, COc1ccc(Cc2nc3ccc(C(=O)NCC4CCOCC4)cc3o2)cc1OC, CCC(C)C(N=C1NS(=O)(=O)c2ccccc21)C(=O)N1CCC(C)CC1 (configuration not stated), O=S(=O)(Nc1cc(Cl)ccc1N1CCOCC1)c1ccccc1Cl, COc1ccc(NC(=O)CCC(=O)Nc2nnc(C3CCCCC3)s2)cc1, COc1ccc(C(C)(C)C)cc1NC(=O)CCN1C(=O)C2CCCCC2C1=O (configuration not stated), CN(CCOc1ccccc1)C(=O)c1cc(-c2ccco2)nc2ccccc12, COC(=O)c1ccc(COC(=O)CNC(=O)c2cccc(OC)c2)o1, CCOC(=O)/C(C#N)=C/c1ccc(N2CCN(Cc3ccccc3)CC2)cc1, CCCCN(Cc1ccccc1)C(=O)C1CCN(Cc2sccc2C)CC1, COc1ccc(/C=C(\C#N)C(=O)NCCCn2ccnc2)cc1, O=C(OCC(=O)N1CCc2ccccc21)c1ccc([N+](=O)[O-])cc1, CCN(c1ccccc1)S(=O)(=O)c1cc(C(=O)NCc2ccccn2)ccc1C, CN(CC(=O)Nc1ccc(Cl)cc1)C(=O)c1ccc(COc2ccccc2)cc1, CN(CCN1CCOCC1)Cc1nc(-c2ccc3c(c2)OCO3)no1, COc1ccc(C(=O)Nc2ccccc2C(=O)N/N=C/c2ccc(O)c(OC)c2)cc1, Cc1ccc(Cn2c(C)c3cnn(CC(=O)NCc4ccccn4)c(=O)c3c2C)cc1, O=C(Nc1ccc(S(=O)(=O)N2CCCC2)cc1Cl)C1=COCCO1, O=C(Nc1ccon1)c1nc[nH]c1C(=O)NCc1ccccc1, COC(=O)C1CCN(C(=O)c2cc(=O)[nH]c3ccccc23)CC1, CCC(C)N(C(=O)CSc1nnnn1-c1ccccc1OC)C1CCS(=O)(=O)C1 (configuration not stated), Cc1c(Br)c([N+](=O)[O-])nn1CC(=O)N1CCN(Cc2ccccc2)CC1, O=C(Nc1ccc(S(=O)(=O)N2CCCCC2)cc1)C1CCN(C(=O)c2ccc(F)cc2)CC1, CCOc1cc(CNCc2ccccn2)ccc1OCC(=O)NC(C)(C)C, CCOc1ncccc1C(=O)OCC(=O)Nc1cccc(S(=O)(=O)N2CCCCCC2)c1, CC(OC(=O)c1cc2ccccc2o1)C(=O)Nc1ccc(N2CCOCC2)cc1 (configuration not stated), Nc1ccn(CC(=O)N2CCN(c3ccccn3)CC2)c(=O)n1, CCOC(=O)CN(C(=O)CN1CCOCC1)c1ccc(Br)cc1, CCc1ccc(CN(C)C(C)C(=O)Nc2ccc(S(=O)(=O)N3CCCC3)cc2)cc1 (configuration not stated), O=C(Nc1cccnc1Cl)c1cc(-c2cccc(Cl)c2)on1, O=S(=O)(NC1CCCCC1)c1ccc(F)c2ccccc12

Potency, active:
O=C(Nc1ncccc1O)c1ccc(C(=O)c2ccccc2)cc1 4470 nM, Cc1ccoc1C(=O)Nc1cccc(Oc2ccccc2)c1 3980 nM, O=C(Nc1ccc2c(c1)CCC2)c1ccc(Br)s1 1120 nM, Cc1ccc(-c2nc(C#N)c(NCCCn3ccnc3)o2)cc1 3980 nM, O=C(CSC(=S)N1CCCCC1)c1c(F)cccc1F 1410 nM, O=C(NCCc1ccc(F)cc1)c1ccc2nccnc2c1 1120 nM, CCn1nnnc1SCC(=O)c1ccc(C)cc1C 3550 nM, Nc1ccc2nn(-c3ccc(Cl)cc3)nc2c1 224 nM, Cc1cc(C)nc(Nc2n[nH]c(-c3ccccc3N)n2)n1 501 nM, O=C(CSC(=S)N1CCOCC1)c1ccccc1 447 nM, COc1ccccc1N1CCN(/N=C/c2ccc(O)cc2O)CC1 3160 nM, Cc1ccc(-c2nc3ccccc3[nH]2)cc1N 1410 nM, Cc1ccc2c(N)c(C(=O)c3ccccc3)sc2n1 3160 nM, CC(C)(C)C(=O)Nc1ccc(-c2cn3cccnc3n2)cc1 3980 nM, Cc1cc(/C=C2/C(=N)N3C(=NC2=O)SN=C3S(C)(=O)=O)c(C)n1-c1ccccc1 3550 nM, FC(F)(F)Oc1ccc(-c2cn3cccnc3n2)cc1 2510 nM
